Bioassay records as filed in PubChem.
LDHA inh: blocks human lactate dehydrogenase A; P00338; purified LDHA, NADH/diaphorase-resazurin fluorescence; active compounds read low; activity change, % (values are at about 110 or 230 µM); 480,000 compounds, 0.15% hits; AID 1347041; in the data active means activity change below about -30%; inconclusive means mostly about -25% to -30%;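 further: plate controls were DMSO wells for no effect and wells without enzyme for full effect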
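Human LDH5 at 2 nM final in Tris HCl pH 7.4 with 0.06 mM NADH and 0.2 mM pyruvate, reacted 5 minutes at room temperature. Remaining NADH coupled via diaphorase/resazurin; resorufin fluorescence read at 0 and 20 minutes, normalized to enzyme-free and DMSO wells.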
ATXN2 expr inh: reduces ATXN2 reporter expression in HEK-293 cells; HEK-293 ATXN2-luciferase reporter, luminescence, 24 h; 360,000 compounds, 0.72% hits; Potency, µM (top dose mostly 57 µM), for inactives: at the highest dose activity change, negative = inhibition, actives largely listed as inhibitors; AID 1745845; further: potency means the concentration at half of the fitted maximal effect; on the % scale 0 is the no-effect control and ±100 the full control effect; nearly all actives have a fitted effect of over 55% in size
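ATXN2-luciferase reporter cells (luciferase flanked by upstream and downstream ATXN2 gene portions) were treated 24 h at 37 °C with compounds at up to 57 uM. SteadyGlo luminescence gave expression; GF-AFC fluorescence gave viability.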
TGFb SMAD3 inh: blocks TGF-b signaling; HepG2 CAGA-GFP TGF-b/SMAD3 reporter, GFP fluorescence, 18 h; TGF-beta stimulated, 500 pg/mL final; Potency, µM (series often up to 46.1 µM), for inactives: top-dose activity, negative = inhibition, hits mostly inhibitors; 410,000 compounds, 1.2% hits; further: potency means the concentration at half of the fitted maximal effect; on the % scale 0 is the no-effect control and ±100 the full control effect; nearly all actives have a fitted effect of over 65% in size
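Using HEPG2 CAGA-GFP reporter cells at 1000 cells/well, we pinned test compounds, stimulated with recombinant TGF-beta (500 pg/mL final) and measured total well GFP after 18 h.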
IDH1 R132H inh: human IDH1 R132H inhibition; O75874; IDH1-R132H enzyme, NADPH consumption, diaphorase/resazurin fluorescence; Potency, µM (series often up to 76.6 µM), for the others: at the top dose activity change, negative = inhibition, actives largely listed as inhibitors; 390,000 compounds, 0.093% hits; further: potency means the concentration at half of the fitted maximal effect; on the % scale 0 is the no-effect control and ±100 the full control effect; nearly all actives have a fitted effect of over 65% in size
Target sequence (O75874 whole entry R132H, stated change not applied): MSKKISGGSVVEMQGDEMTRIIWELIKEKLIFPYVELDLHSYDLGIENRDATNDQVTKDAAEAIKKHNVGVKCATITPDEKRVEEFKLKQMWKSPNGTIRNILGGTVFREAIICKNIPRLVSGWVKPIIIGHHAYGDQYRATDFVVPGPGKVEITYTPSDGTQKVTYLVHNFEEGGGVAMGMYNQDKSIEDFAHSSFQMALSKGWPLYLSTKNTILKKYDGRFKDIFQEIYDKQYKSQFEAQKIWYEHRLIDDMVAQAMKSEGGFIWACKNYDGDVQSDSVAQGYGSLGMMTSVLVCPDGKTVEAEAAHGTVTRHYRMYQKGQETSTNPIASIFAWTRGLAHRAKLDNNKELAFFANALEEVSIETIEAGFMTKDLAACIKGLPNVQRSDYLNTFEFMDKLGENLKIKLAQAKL
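IDH1-R132H (0.5 ug/mL dispensed) in pH 7.5 Tris buffer was preincubated 30 min with compound, then given a substrate mix of 0.016 mM NADPH and 2 mM alpha-KG for 80 min at room temperature; remaining NADPH was read by diaphorase/resazurin fluorescence.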
ATXN viability: cell viability loss in ATXN counter-screen. AID 651635. Potency, µM (top dose mostly 56.7 µM), usual class: cytotoxic. S2 cells (HEK-293 line with an ATXN2-luciferase reporter) viability, CellTiter-Fluor protease fluorescence, 24 h. 400,000 compounds, 0.49% hits; further: potency means the concentration at half of the fitted maximal effect; nearly all actives have a fitted effect of over 40% in size
HepG2 tox: kills HepG2 cells in TGF-b inhibitor counter-screen; HepG2 CAGA-GFP viability, ATP luminescence, 18 h; Potency, µM (titrated, usually from 46.1 µM), without a hit: at the top dose activity change, negative = cytotoxicity, actives largely listed as cytotoxic; 410,000 compounds, 0.76% hits; further: potency means the concentration at half of the fitted maximal effect
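CellTiter-Glo luminescence gave cytotoxicity after 18 hours at 37 degrees C. The cells were HepG2 CAGA-GFP in 1% FBS DMEM, stimulated with 500 pg/mL TGF-beta after compound addition. %Activity was normalised to no-cell wells (complete cell-killing) and DMSO (no toxicity), and curves were fitted and classified.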
* = called active by the depositor; i = inactive; ? = inconclusive; . = no result shown; ! = not active in a repeat. Sampled rows, rich in hits. Any-hit rate of the full collection: about 2.2%. Unless noted, the call rests on the fitted dose curve; in most records, active means well fitted curve in the direction sought with a large enough effect; inconclusive means small, poorly fitted or top-dose-only effect, or another doubt; inactive means no such curve, though single readings can be large; an effect the other way counts as inactive or inconclusive.

SMILES	LDHA inh	ATXN2 expr inh	TGFb SMAD3 inh	IDH1 R132H inh	ATXN viability	HepG2 tox
S=C(NCCCN1CCOCC1)N1CCN(c2nc(-c3ccc(Cl)cc3)cs2)CC1	-2.4	3.16µM*	12.6µM*	9.8%	.	11.2µM*
Cc1ccc(NC(=S)NC2CCSc3ccccc32)cc1C (centres undefined)	-1.8	-29.7%	15.8µM*	6.7%	i	-10.8%
O=C(NC(c1ccc(Cl)cc1)c1ccccn1)C1CCN(CCOc2ccc(Cl)cc2Cl)CC1 (centres undefined)	-0.7	-38.5%	?	.	i	-104.0%
COc1ccc(-c2csc(NC(=O)C3CCN(c4ncnc5sc(C)c(C)c45)CC3)n2)cc1OC	-12.0	7.94µM*	-24.3%	-0.9%	i	-9.0%
Cc1nn2c(C(F)F)cc(-c3ccc(F)cc3)nc2c1Br	6.9	.	.	.	.	.
O=C(c1ccc([N+](=O)[O-])o1)N1CCc2ccccc21	0.3	-1.9%	-22.0%	7.4%	i	-36.0%
Cc1ccc(C2CC(C(F)(F)F)n3nc(C(=O)NCc4c(C)nn(C)c4C)c(Cl)c3N2)cc1 (centres undefined)	6.4	?	12.6µM*	0.9%	i	-59.2%
COc1ccc(C(C[N+](=O)[O-])c2c(-c3ccccc3)cc3ccccn23)cc1OC (centres undefined)	3.7	1.5%	3.3%	3.8%	i	-12.0%
CNc1nc(-c2ccc(NC(=O)CC(C)C)cc2)cs1	6.8	.	.	.	.	.
COc1ccc(NC(=O)CN2CCN(C(=O)N3CCOCC3)CC2)cc1	-4.6	-3.5%	0.1%	0.8%	i	3.55µM*
COc1ccc(OCC(O)CN2CCCC2)cc1 (centres undefined)	-6.4	.	18.1%	-3.4%	i	12.6µM*
COc1cccc(-c2sc3cc(OC)c(OC)cc3c2-c2ccc(OCCN3CCCCC3)cc2)c1	-1.5	-20.6%	?	-12.0%	39.8µM*	12.6µM*
COC(=O)C1CN(C(=O)C(C)Oc2ccccc2F)c2ccccc2O1 (centres undefined)	-3.3	2.6%	-15.2%	18.3%	i	-62.1%
CCN(C(=O)COC(=O)c1cnc(C)cn1)C1CCS(=O)(=O)C1 (centres undefined)	-8.5	-9.9%	16.3%	5.5%	i	-4.4%
CCc1ccc(N=C2NC(=O)/C(=C/c3cc(Br)c(OCC(=O)O)c(OC)c3)S2)cc1	-1.1	2.0%	1.4%	-28.6%	i	-11.4%
COc1ccccc1OCCC(=O)OCC(=O)c1cccc(Cl)c1	11.5	.	.	.	.	.
CCc1ccc(C(=O)CC2(O)C(=O)N(CCc3ccccc3)c3ccc(Cl)cc32)cc1 (centres undefined)	6.3	?	12.6µM*	-3.7%	?	20µM*
C[C@@H](N)C(=O)N[C@H]1CCC2C3CC=C4C[C@@H](O)CC[C@]4(C)C3CC[C@@]21C (some centres undefined)	-5.6	0.7%	25.1%	8.2%	i	-12.6%
COc1ccc(CC(=O)NCCc2sc(-c3ccc(Cl)cc3)nc2C)cc1OC	-2.5	-15.6%	7.94µM*	-2.5%	?	-20.8%
Cc1cc2c(cc1S(=O)(=O)Nc1cccc(C(F)(F)F)c1)OCCN2C	6.2	.	3.55µM*	-5.3%	.	-48.8%
O=[N+]([O-])c1c(Nc2ccccc2O)ccc2nonc12	-1.9	-15.9%	-19.8%	24.9%	?	2.1%
CC1(C(=O)Nc2cnc3ccccc3c2)CCN1C(=O)c1ccccc1CCc1ccccc1 (centres undefined)	2.0	20µM*	?	.	i	-35.6%
CC(C)(C)c1ccc(C(=O)CSc2nc3ccccc3c(=O)[nH]2)cc1	-10.1	-7.1%	-7.5%	-2.0%	i	-0.7%
Brc1ccc2c(c1)OCCOCCOc1cc(Br)ccc1OCCOCCOCCO2	0.4	15.8µM*	?	1.3%	?	-40.6%
Cc1ccc(C)c(C(=O)CSc2n[nH]c(-c3ccncc3)n2)c1	1.9	0.0%	-14.2%	-1.0%	i	-35.2%
SMILES	LDHA inh	ATXN2 expr inh	TGFb SMAD3 inh	IDH1 R132H inh	ATXN viability	HepG2 tox
O=C(COC(=O)c1nc(Cl)ccc1Cl)Nc1ccc(Cl)cn1	-0.3	4.0%	7.7%	10.5%	i	2.4%
COC(=O)c1cc(S(=O)(=O)N2CCOCC2)c(Cl)cc1N1CCOCC1	-7.5	4.1%	?	10.7%	i	2.1%
Cc1ccccc1OCC(=O)N/N=C/c1ccc(N2CCOCC2)o1	3.1	-36.5%	12.6µM*	9.5%	i	-45.6%
COc1ccccc1C(=O)NC(=S)/C=C1/N(C)c2ccccc2C1(C)C	-3.7	0.0%	22.4µM*	1.5%	?	-3.3%
CCCCCCCCc1ccc(-c2ccc(C(=O)O)cc2)cc1	-17.2	.	.	.	.	.
CCCCCc1cc(=O)oc2c(C(CCN3CCCCC3)c3ccc(OC)cc3)c(OC)cc(OC)c12 (centres undefined)	-11.9	?	?	-6.2%	31.6µM*	11.2µM*!
COc1ccc(S(=O)(=O)N2CCC(C(=O)N3CCCCC3)CC2)cc1	-2.8	-7.6%	-0.8%	12.0%	i	-4.5%
COC(=O)c1ccccc1Nc1ccnc(Cl)n1	-2.5	3.8%	0.0%	1.7%	i	20µM*
CCN(C(=O)c1cn(-c2ccc(OC)cc2)c(=O)c2ccccc12)c1cccc(Cl)c1	-6.0	.	15.8µM*	?	.	-23.0%
O=C(NNCc1ccccc1)c1ccccc1	-4.3	?	8.9%	1.7%	i	1.9%
CCc1ccc(NC(=O)CN(c2ccc(Cl)cc2)S(=O)(=O)c2ccsc2C(=O)OC)cc1	4.9	7.3%	7.08µM*	-15.8%	i	-31.5%
COC(=O)c1ccccc1S(=O)(=O)N1CCn2cccc2C1C (centres undefined)	-6.3	4.0%	-3.8%	-2.1%	i	19.9%
NC(=O)CC(NC(=O)Cc1ccc(Br)cc1)c1ccc(NC2CCCC2)c([N+](=O)[O-])c1 (centres undefined)	-16.5	8.91µM*	13.6%	-5.2%	?	3.6%
COc1ccccc1CNCC(O)Cn1c2ccccc2c2ccccc21 (centres undefined)	-3.0	?	?	20.8%	.	11.2µM*
CC(CCc1ccccc1)NC(=O)c1ccc(C(=O)NC(C)CCc2ccccc2)cc1 (centres undefined)	-5.3	6.31µM*	-6.6%	-5.6%	?	-20.3%
CC1=C(CC(=O)c2ccccc2)C(=O)c2ccccc2C1=O	24.5	6.0%	6.31µM*	-2.7%	i	6.31µM*
